Compound activity from PubChem BioAssay.
PfM18AAP inh-1: PfM18AAP inhibitors, malaria aminopeptidase, primary screen, biochemical, QFRET, recombinant enzyme; M18 aspartyl aminopeptidase (Plasmodium falciparum 3D7); H-Glu-NHMec fluorogenic cleavage; hit rate 1.2% among 290,000; inhibition, % at 7.35 µM;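 active = inhibition above the campaign mean inhibition over all tested compounds plus 3 SD, cut at about 28% in these data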;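 also: 0% = plate median of test compound wells and 100% = 2 mM ZnCl2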
Kir21 block: inhibitors of mouse Kir2.1 inward-rectifier potassium channel | HEK293-Kir2.1, FluxOR thallium flux fluorescence; active compounds read low | Inward rectifier potassium channel 2 (Mus musculus), P35561 | B-score at 10 µM | hit rate 0.85% among 310,000;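 active = fluorescence ratio B-score at or below minus 3 SD of library scores, with starting-brightness B-score within 2 SD, cut at about -4.2 in these data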;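 also: channel flux triggered by added potassium and thallium sulfate stimulus; B-score of peak minus minimum fluorescence over baseline after thallium stimulus; more negative B-score means stronger Kir2.1 block with less thallium influx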
Target sequence (P35561 whole entry, looked up): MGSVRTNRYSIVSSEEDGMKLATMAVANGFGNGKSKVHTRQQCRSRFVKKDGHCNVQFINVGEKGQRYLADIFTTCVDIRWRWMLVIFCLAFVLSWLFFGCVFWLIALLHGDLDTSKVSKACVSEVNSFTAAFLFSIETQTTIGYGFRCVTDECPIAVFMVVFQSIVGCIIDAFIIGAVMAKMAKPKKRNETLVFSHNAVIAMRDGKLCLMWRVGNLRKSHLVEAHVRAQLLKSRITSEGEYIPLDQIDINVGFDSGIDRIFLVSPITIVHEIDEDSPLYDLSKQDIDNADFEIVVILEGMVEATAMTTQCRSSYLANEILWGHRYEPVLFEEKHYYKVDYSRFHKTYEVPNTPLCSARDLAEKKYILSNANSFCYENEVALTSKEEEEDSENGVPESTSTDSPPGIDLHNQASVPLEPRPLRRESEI
DNA FID counter: compounds displacing fluorescent DNA intercalator, primary screen, artefact control for HCV NS3 helicase inhibitor project, biochemical, FID fluorescence. AID 1845, 2009. inhibition, % at 7.9 µM. hit rate 0.17% among 290,000. DNA fluorescent intercalator displacement; in the data active = inhibition above about 37%;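 also: 0% = vehicle and 100% = reference compound; higher means more ethidium bromide displaced from hairpin DNA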
Rce1 inhib: yeast Rce1p protease inhibitors, primary screen, biochemical, fluorescence, cell-free homogeneous | CAAX prenyl protease 2 (Saccharomyces cerevisiae (strain ATCC 204508 / S288c)), Q03530 | yeast membranes, quenched prenylated peptide cleavage fluorescence | calls only | hit rate 0.27% among 290,000;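 active = fall in fluorescence gain of 50% or more versus controls, with final raw signal at or below 3038400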;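 also: plate controls were neutral control wells for no effect and wells lacking membranes for full effect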
PfM18AAP inh-2: PfM18AAP inhibitors, malaria aminopeptidase, confirmation, biochemical, QFRET, recombinant enzyme, triplicate. AID 2170, 2009. hit rate 28% among 2,400. inhibition, % at 7.35 µM. H-Glu-NHMec fluorogenic cleavage. shares compounds with PfM18AAP inh-1;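 active = mean inhibition over replicate wells above the hit cutoff set for the earlier primary screen, cut at about 29% in these data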;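 also: 0% = median of test compound wells and 100% = 2 mM ZnCl2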
CTSL1 counter: cathepsin L1 inhibitors, retest, confirmation, counter-screen for PFM18AAP inhibitor project, biochemical, QFRET, triplicate; 2,400 tested, under 10 active; purified cathepsin L1, Z-Leu-Arg-MCA fluorescence; inhibition, % at 5.96 µM; shares compounds with PfM18AAP inh-1;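 active = average inhibition across replicates above the hit cutoff set in the earlier primary screen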;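 also: 0% = median of test compound wells and 100% = Z-Phe-Ala-diazomethylketone 1 µM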
Numbers without * were called inactive; i = inactive; ? = inconclusive; nt = no result shown. Sampled rows, rich in hits. Any-hit rate of the full collection: about 2.3%.

SMILES | PfM18AAP inh-1 | Kir21 block | DNA FID counter | Rce1 inhib | PfM18AAP inh-2 | CTSL1 counter
CCc1ccc(-c2cc(C)no2)cc1S(=O)(=O)N1CCOc2ccc(C)cc21 | 0 | 0.43 | -15 | i | nt | nt
O=C(NCc1ccccn1)c1n[nH]c(=O)c2ccccc12 | 1 | 0.59 | 3 | i | nt | nt
C/C(=N\NC(=S)Nc1cc(S(=O)(=O)N2CCOCC2)ccc1Cl)c1ccc(N2CCOCC2)cc1 | 10 | 1.1 | -10 | i | nt | nt
CC1c2cc3c(cc2CCN1S(=O)(=O)c1ccccc1)OCCCO3 (configuration not stated) | -4 | 0.01 | -28 | i | nt | nt
COCCNC(=O)/C(C#N)=C/c1cccs1 | -2 | -0.85 | -6 | i | nt | nt
O=C(NCc1nnnn1-c1ccc(F)cc1)c1ccc([N+](=O)[O-])o1 | nt | -2.5 | nt | i | nt | nt
COc1cc(C(=O)Nn2cnnc2)ccc1OC(F)F | 45* | -0.26 | -10 | i | 24 | -2
Fc1ccc(/C=N/n2cnn(Cc3ccccc3Cl)c2=S)cc1 | 41* | -0.14 | 3 | i | -32 | 2
O=C(O)c1cccc(C(=O)O)c1 | 1 | -0.02 | 2 | i | nt | nt
CC[n+]1c(/C=C(/C)SC)sc2ccccc21 | 49* | -1.3 | -21 | i | -52 | -4
CCOC(=O)c1sc(N(Cc2ccccc2)C(=O)CSc2ncn[nH]2)nc1C | 90* | -0.09 | -14 | i | -36 | -3
Fc1ccc(-n2c(-c3ccco3)n[nH]c2=S)cc1 | 16 | -0.74 | -18 | i | nt | nt
Cc1ccc(C)c(S(=O)(=O)N2CCCCC2CCNC(=O)C(=O)NCc2ccco2)c1 (configuration not stated) | nt | 0.82 | nt | i | nt | nt
Oc1c(Br)cc(/C=N/Nc2ccc(Cl)nn2)cc1Br | 34* | -1.4 | -5 | i | -18 | 0
Fc1ccccc1/C=N/n1cc(-c2ccccc2)[nH]c1=S | 46* | -0.73 | -9 | i | 41* | 0
CCc1ccc(CN2CCC(N3CCC(C(=O)N4CCCC4)CC3)CC2)o1 | -1 | -0.93 | 1 | i | nt | nt
CC(=O)Nc1ccc(-n2cc(-c3ccccc3)[nH]c2=S)cc1 | 64* | -0.69 | -12 | i | 58* | 2
COc1cc(-c2nc3ccc(C)cn3c2Nc2ccc3c(c2)OCCO3)ccc1O | 41* | 2 | -5 | i | 41* | -2
Cc1ccc(C(=O)N2N=C(CC(C)C)CC2(O)C(F)(F)F)o1 (configuration not stated) | -14 | 0.34 | -1 | i | nt | nt
COc1cccc(NC(=O)CN(C)C(=O)CSc2ncnc3sc(C)c(C)c23)c1 | nt | -0.24 | nt | i | nt | nt
CCOC(=O)c1c(C)nc(-c2ccccc2)nc1N | -1 | 1.7 | -3 | i | nt | nt
COc1cc(/C=N/Nc2ccc(Cl)nn2)cc(OC)c1O | 39* | 0.27 | -12 | i | 28 | 3
O=c1c2ccccc2cnn1Cc1n[nH]c(=S)n1-c1ccc(F)cc1 | 36* | -1.7 | -6 | i | -1 | 2
CCCCCCOc1ccc(C(=O)n2cnc(N)n2)cc1 | 44* | 1.6 | -4 | i | 41* | -1
N#C/C(=C(/O)CSc1ncn[nH]1)c1nc2ccccc2[nH]1 | 64* | 0.11 | -5 | i | 9 | 3
SMILES | PfM18AAP inh-1 | Kir21 block | DNA FID counter | Rce1 inhib | PfM18AAP inh-2 | CTSL1 counter
CC(=O)N1CC(C)Oc2ccc(S(=O)(=O)NC(CC(=O)O)c3cc(C)ccc3C)cc21 (configuration not stated) | 0 | 0.25 | -41 | i | nt | nt
CCN1C/C(=C/c2ccc(OC)c(O)c2)C(=O)/C(=C/c2ccc(OC)c(O)c2)C1 | 13 | 2.2 | 0 | i | nt | nt
Cc1ccc(N/C=C/C(=O)c2ccc(C)cc2)cc1 | -2 | 0.76 | -8 | i | nt | nt
Cc1ccc(Nc2ccc(C(=O)O)cc2N)cc1 | 55* | -0.29 | -42 | ? | 4 | 7
CC(=O)N(C)c1cccc(-c2ccc3nnc(C)n3n2)c1 | 2 | 0.38 | -9 | i | nt | nt
CC[n+]1c(C)sc2cc(C)ccc21 | 47* | 0.2 | -27 | i | -34 | 1
Cc1cc(SCC(=O)c2ccc(O)c(O)c2)n2nc(C)c(-c3ccccc3)c2n1 | 57* | 1.9 | -8 | i | 37* | -5
CC(C)(CNC(=O)c1ccc(-c2ccccc2Cl)o1)N1CCOCC1 | nt | 0.04 | nt | i | nt | nt
CCN(CC)S(=O)(=O)c1cc([N+](=O)[O-])ccc1NNC(=O)Nc1ccc(F)cc1 | 37* | 0.36 | -1 | i | 29* | 4
FC(F)(F)c1ccccc1NC(=S)Nn1cnnc1 | 75* | 0.59 | 0 | i | 56* | -2
COc1ccc(C[C@H]2CN3C(=NC[C@@H]3Cc3ccc(O)cc3)N2CCNC(=O)c2ccc(C)c(Br)c2)cc1 | -1 | -3.9 | 12 | i | nt | nt
COc1ccccc1C(=O)NC1CCSc2ccccc21 (configuration not stated) | 1 | 0.1 | -24 | i | nt | nt
Cc1cccc(/C=C/C(=O)c2cc(Br)ccc(=O)c2O)c1 | 49* | 0.95 | -17 | i | -21 | 4
CC(C)C(=O)NNc1nc2ccccc2s1 | 11 | -0.01 | -4 | i | nt | nt
Cc1ccc(N(C)S(=O)(=O)c2cccc(C(=O)NCC(c3cccs3)N3CCOCC3)c2)cc1 (configuration not stated) | nt | -0.81 | nt | i | nt | nt
O=C(CN1CC(=O)Oc2ccccc21)NCc1ccco1 | 33* | -1.1 | 2 | i | -16 | 0
COc1ccc(/C=N/Nc2nccnc2Cl)cc1 | 36* | -0.11 | -1 | i | -38 | 5
COc1ccc(-n2c(SCC(=O)C(C)(C)C)nc3c(sc(=S)n3-c3ccccc3)c2=O)c(OC)c1 | 37* | -1.6 | -13 | i | 14 | 4
COc1ccccc1CNCc1cc(OC)c(OC)c(OC)c1 | 6 | -0.17 | 11 | i | nt | nt
CC(C)Cn1c(N)c(C(=O)COC(=O)CCNS(=O)(=O)c2ccccc2)c(=O)n(C)c1=O | nt | 0.01 | nt | i | nt | nt
O=C(Nc1cccc(-c2cccc(F)c2)c1)C1CCN(C2CCOCC2)CC1 | 0 | -0.52 | 24 | i | nt | nt
C=CCn1c(-c2sc3nc(C)cc(C)c3c2N)n[nH]c1=S | 43* | 2.1 | -8 | i | 13 | 3
N#CC(C#N)=C1C=CC=CN1/C(=C\c1ccco1)C(=O)c1ccccc1 | -56 | nt | -2 | nt | nt | nt
COc1ccccc1NS(=O)(=O)c1ccc(NC(C)=O)cc1 | 68* | 1.9 | -1 | i | -51 | -2
